Reference: the supplement of paper PMC10849652
Targets with a hit are over-represented here; the source holds about 7,900 in all. About 0.6% of all pairs of compound and target were hits. Values without a mark were called inactive.

Compound: NC(=O)Nc1cc(-c2cccc(F)c2)sc1C(=O)N[C@H]1CCCNC1
Assay: log2 fold change, soluble protein after heating vs DMSO (PISA); higher = thermal stabilisation; K562 cells, 10 uM, 30 min; active = over 0.2 and 3.5 SD of the protein, either way, in both replicates (recomputed)
Method in brief: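 Soluble protein was quantified by TMTpro 16plex LC-MS/MS after channel sums were equalised. It was obtained as the supernatant after 21,000xg for 90 min from pooled aliquots of K562 cells (2×10^6 cells/mL, 10 μM compound, 30 min) heated for 3 min across 48°C-58°C and extracted in PBS with 0.5% NP-40 at 4°C. Thermal stability values are relative to control samples and come from duplicates. They are given as log2 fold changes.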

Sequence of UniProt Q01082 (Q01082 whole entry, looked up): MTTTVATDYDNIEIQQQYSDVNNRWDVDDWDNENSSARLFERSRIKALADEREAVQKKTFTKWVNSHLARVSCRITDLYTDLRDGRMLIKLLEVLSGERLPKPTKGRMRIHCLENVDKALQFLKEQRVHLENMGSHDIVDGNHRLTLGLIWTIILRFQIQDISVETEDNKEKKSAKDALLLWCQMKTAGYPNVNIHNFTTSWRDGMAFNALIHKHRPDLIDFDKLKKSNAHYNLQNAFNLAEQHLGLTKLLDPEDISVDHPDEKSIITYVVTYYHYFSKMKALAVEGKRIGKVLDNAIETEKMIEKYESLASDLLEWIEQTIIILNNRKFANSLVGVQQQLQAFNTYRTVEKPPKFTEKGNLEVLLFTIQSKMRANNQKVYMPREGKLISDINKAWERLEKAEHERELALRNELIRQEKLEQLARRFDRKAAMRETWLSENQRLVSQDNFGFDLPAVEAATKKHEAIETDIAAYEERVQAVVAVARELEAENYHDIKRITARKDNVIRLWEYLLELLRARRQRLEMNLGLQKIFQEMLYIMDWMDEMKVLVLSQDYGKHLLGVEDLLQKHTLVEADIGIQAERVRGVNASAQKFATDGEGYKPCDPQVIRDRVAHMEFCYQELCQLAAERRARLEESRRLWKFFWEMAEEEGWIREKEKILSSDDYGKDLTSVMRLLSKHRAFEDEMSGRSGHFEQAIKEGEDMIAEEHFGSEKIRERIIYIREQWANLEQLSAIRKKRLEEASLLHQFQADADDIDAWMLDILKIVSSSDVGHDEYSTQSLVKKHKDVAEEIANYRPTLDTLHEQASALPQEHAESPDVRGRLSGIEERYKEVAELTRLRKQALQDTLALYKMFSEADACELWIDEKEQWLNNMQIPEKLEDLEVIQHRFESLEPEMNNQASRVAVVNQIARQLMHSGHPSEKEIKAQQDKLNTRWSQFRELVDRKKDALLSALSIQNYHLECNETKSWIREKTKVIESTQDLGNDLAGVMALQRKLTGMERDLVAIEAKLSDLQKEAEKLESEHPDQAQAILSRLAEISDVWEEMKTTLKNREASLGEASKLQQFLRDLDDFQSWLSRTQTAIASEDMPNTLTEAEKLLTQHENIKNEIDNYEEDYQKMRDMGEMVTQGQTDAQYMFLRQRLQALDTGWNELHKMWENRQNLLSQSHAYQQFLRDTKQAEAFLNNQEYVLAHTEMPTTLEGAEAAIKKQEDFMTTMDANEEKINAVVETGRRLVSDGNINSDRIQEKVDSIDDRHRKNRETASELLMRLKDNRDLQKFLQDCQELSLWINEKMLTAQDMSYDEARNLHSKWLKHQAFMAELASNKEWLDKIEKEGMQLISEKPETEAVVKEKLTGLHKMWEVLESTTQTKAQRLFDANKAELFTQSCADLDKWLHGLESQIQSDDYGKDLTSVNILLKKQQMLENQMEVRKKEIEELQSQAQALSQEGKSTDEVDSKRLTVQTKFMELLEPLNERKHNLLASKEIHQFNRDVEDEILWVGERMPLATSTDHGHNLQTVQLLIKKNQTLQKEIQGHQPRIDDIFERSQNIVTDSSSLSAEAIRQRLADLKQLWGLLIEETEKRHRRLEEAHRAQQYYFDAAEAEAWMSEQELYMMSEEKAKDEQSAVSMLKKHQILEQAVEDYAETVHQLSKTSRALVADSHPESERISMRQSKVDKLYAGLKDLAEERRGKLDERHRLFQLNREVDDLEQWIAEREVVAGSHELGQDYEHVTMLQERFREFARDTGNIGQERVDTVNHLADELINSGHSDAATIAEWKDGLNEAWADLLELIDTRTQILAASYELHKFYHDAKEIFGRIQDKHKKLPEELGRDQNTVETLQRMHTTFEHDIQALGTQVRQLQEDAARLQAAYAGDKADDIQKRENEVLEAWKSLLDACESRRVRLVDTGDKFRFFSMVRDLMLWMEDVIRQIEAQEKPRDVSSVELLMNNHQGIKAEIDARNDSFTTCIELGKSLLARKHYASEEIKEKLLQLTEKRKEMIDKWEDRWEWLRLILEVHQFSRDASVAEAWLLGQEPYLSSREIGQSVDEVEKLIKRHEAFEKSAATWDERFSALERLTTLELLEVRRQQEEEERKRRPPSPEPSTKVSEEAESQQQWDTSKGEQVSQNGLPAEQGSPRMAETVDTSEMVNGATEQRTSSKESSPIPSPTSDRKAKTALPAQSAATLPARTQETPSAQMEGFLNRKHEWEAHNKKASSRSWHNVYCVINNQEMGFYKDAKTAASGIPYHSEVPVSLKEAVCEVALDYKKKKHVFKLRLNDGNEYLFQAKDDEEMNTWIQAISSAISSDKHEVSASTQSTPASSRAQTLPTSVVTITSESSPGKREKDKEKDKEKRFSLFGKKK
Sequence of UniProt Q15005 (Q15005 whole entry, looked up): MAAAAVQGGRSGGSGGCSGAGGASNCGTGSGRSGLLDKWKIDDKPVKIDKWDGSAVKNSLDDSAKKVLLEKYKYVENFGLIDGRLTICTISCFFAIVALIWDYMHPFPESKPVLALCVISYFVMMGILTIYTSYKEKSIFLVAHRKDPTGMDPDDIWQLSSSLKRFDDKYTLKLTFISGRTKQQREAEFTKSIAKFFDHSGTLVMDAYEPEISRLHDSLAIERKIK
Sequence of UniProt Q13247 (Q13247 whole entry, looked up): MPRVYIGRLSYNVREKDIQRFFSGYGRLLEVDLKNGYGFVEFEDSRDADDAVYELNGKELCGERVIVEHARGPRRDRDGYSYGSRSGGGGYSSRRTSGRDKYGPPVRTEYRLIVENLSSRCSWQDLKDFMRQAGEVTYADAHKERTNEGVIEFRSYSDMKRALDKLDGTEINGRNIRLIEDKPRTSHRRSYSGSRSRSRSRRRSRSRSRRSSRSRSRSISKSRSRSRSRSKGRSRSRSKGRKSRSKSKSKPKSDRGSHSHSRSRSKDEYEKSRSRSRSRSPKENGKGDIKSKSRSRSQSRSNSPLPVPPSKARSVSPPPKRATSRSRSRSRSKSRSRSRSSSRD
Sequence of UniProt Q02447 (Q02447 whole entry, looked up): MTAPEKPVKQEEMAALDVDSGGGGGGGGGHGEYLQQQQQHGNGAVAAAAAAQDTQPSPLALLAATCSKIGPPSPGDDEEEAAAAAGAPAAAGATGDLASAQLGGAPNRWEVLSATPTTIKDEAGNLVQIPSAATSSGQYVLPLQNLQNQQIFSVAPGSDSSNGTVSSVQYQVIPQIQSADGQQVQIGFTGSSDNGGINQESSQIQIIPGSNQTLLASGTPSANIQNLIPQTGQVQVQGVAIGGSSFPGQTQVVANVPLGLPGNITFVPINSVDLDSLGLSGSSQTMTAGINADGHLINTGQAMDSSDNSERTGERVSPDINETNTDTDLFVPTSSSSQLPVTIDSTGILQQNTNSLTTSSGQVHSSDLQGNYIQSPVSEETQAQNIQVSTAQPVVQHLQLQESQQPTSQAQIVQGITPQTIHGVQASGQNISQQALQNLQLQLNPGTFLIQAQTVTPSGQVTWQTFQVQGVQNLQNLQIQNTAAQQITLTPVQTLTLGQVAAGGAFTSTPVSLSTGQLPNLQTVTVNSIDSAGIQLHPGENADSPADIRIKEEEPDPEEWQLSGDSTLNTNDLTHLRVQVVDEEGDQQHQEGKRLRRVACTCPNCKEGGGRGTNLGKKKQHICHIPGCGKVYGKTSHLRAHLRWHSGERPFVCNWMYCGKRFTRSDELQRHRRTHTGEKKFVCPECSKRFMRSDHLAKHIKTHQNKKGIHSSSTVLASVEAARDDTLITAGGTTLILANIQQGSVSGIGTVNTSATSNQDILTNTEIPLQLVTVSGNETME
Sequence of UniProt Q969S0 (Q969S0 whole entry, looked up): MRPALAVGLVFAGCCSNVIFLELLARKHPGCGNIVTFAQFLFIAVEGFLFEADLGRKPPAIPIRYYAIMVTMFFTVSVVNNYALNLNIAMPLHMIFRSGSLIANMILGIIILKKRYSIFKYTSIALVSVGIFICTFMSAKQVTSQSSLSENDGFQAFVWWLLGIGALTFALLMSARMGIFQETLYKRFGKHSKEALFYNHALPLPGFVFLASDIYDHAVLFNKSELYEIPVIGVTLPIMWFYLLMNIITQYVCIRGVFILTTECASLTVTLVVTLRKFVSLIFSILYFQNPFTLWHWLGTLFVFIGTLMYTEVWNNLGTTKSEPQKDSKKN
Sequence of UniProt O14975 (O14975 whole entry, looked up): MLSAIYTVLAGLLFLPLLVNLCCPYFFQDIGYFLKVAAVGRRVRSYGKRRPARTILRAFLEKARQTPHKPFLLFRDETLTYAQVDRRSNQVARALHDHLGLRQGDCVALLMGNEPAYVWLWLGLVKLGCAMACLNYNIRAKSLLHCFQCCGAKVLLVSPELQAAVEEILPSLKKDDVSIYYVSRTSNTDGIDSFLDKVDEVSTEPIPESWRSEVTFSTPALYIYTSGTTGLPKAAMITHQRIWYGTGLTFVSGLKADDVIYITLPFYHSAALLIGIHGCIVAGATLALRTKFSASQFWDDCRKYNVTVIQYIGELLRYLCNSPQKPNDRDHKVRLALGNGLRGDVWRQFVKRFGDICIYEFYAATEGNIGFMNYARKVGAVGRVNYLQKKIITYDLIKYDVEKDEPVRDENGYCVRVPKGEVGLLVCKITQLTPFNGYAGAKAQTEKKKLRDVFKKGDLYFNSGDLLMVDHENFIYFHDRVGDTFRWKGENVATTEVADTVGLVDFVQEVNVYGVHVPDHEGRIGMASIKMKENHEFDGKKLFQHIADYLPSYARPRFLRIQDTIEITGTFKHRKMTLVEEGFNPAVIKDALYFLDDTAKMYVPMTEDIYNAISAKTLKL
Sequence of UniProt Q16629 (Q16629 whole entry, looked up): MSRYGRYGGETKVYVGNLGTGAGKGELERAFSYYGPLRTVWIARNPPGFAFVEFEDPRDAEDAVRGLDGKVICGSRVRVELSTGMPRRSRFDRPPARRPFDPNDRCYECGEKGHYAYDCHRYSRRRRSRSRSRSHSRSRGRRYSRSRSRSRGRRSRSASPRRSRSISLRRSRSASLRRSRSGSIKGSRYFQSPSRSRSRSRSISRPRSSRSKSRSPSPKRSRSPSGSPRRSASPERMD

Target	log2 fold change
TCERG1 (UniProt O14776)	-0.026
SPCS2 (UniProt Q15005)	0
TK1 (UniProt K7ERV3)	-0.127
SP3 (UniProt Q02447)	0.15
STARD3 (UniProt Q14849)	0.014
SRSF6 (UniProt Q13247)	-0.06
SPTBN1 (UniProt Q01082)	-0.051
SNX15 (UniProt Q9NRS6)	0.106
SLC29A3 (UniProt Q9BZD2)	-0.098
SRSF11 (UniProt Q05519)	-0.183
SLC35B4 (UniProt Q969S0)	-0.006
SLC27A2 (UniProt O14975)	-0.068
SPPL2B (UniProt Q8TCT7)	0.06
SMPD4 isoform 4 (UniProt Q9NXE4)	-0.008
SLC9A6 isoform 2 (UniProt Q92581)	-0.021
TGFBI (UniProt Q15582)	-0.037
TACC2 (UniProt O95359)	-0.013
STXBP5 (UniProt Q5T5C0)	0.006
STOM (UniProt P27105)	-0.104
SRSF7 (UniProt Q16629)	0
SYNE2 isoform 2 (UniProt Q8WXH0)	-0.229
SLC38A9 (UniProt Q8NBW4)	-0.129
TBRG4 (UniProt Q969Z0)	-0.103
